Giardia kill: kills Giardia lamblia; Giardia lamblia trophozoite viability; activity change, % at 7.66 µM, hits read low; 340,000 tested, 0.15% active; AID 540267; in the data active = activity change below about -80%; inconclusive = between about -30% and that limit;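 also: parasites exposed to compound for two days anaerobically before the ATP read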
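Media and compound were dispensed first, then trophozoites at 100 cells/well; plates sat 48 hrs at 37 deg C without oxygen before ATP luminescence reagent was added and read after 15-30 min at room temperature.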
SW480 rereplic: DNA re-replication induction in SW480 cells; SW480 DNA re-replication, Hoechst DNA content imaging, 48 h; AID 624297; 340,000 tested, 1.8% active; Potency, µM (top dose mostly 46.1 µM), hits mostly activators; also: nearly all actives have a fitted effect of over 55% in size
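Compounds, transferred as 23 nL by pin tool, were incubated with cells for 48 hr; DNA content per nucleus was then quantified by Hoechst staining and fluorescence plate imaging.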
Vif-A3F inh: blocks the Vif interaction with APOBEC3F | HeLa A3F-eYFP + Vif (tagged APOBEC3F with the HIV-1 protein that degrades it), YFP fluorescence increase | Potency, µM (highest dose often 46.1 µM) | 390,000 tested, 0.2% active | AID 602313; also: nearly all actives have a fitted effect of over 65% in size
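HeLa cells stably expressing A3F-eYFP plus Vif, plated and incubated overnight at 37 deg C, then exposed to compounds overnight at 37 deg C. Blocked degradation read as raised yellow fluorescence (Ex 488/Em 500-530).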
MCF10A rerep: inducers of DNA re-replication in MCF 10A breast cells | MCF 10A DNA re-replication, Hoechst nuclear intensity, 48 h | Potency, µM (doses to about 46.1 µM), hits mostly activators | 350,000 tested, 2.9% active; also: nearly all actives have a fitted effect of over 50% in size
Vif-APOBEC3G blk: blocks the Vif interaction with human APOBEC3G | HeLa A3G-eYFP + Vif (tagged APOBEC3G with the HIV-1 protein that degrades it), YFP fluorescence, overnight | Potency, µM (series often up to 46.1 µM), hits mostly inhibitors | 410,000 tested, 0.076% active | AID 602310; also: nearly all actives have a fitted effect of over 60% in size
Target sequence (Q9HC16 whole entry, looked up): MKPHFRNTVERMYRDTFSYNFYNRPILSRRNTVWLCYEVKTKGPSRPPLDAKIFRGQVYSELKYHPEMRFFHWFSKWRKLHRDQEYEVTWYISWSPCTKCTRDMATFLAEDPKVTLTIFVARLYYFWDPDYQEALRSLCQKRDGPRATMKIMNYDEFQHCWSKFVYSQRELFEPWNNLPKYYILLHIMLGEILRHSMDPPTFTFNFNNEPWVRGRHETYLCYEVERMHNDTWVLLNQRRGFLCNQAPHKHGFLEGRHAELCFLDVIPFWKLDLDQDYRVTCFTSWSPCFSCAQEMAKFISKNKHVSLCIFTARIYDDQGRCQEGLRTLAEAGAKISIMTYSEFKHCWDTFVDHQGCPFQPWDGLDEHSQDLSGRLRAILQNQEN
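Read-out is eYFP fluorescence (Ex 488/Em 500-530) from Vif-expressing HeLa A3G-eYFP cells; more signal means A3G escaped Vif-mediated degradation. Cells plated overnight, compound pinned in, incubated overnight at 37 deg C.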
IL-1B inflam inh: inhibitors of inflammasome signaling (IL-1 beta secretion). THP-1 LPS/ATP IL-1B secretion, AlphaLISA, 16 h; hits give low values. activity change, % at 57.5 µM. 360,000 tested, 4.7% active. AID 743279; in the data active = activity change below about -50%; inconclusive = mostly about -30% to -49%
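THP-1 cells pretreated 1 hr with compounds (up to 57.5 uM final), then stimulated with LPS (250 ng/mL final) plus ATP (1.25 mM final); secreted IL-1B measured by AlphaLISA after 16 hr, decreased signal indicating inhibition.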
Hits are given with their value; n = inactive; u = inconclusive; x = not tested or not shown; ! = repeats disagree; [ ] = remark or other dose. Rows were chosen to be rich in hits. Some 6.9% of all compounds tested hit in one or more screens of this group. Unless noted, calls follow the shape of the dose curve; as a rule, active = well fitted curve in the direction sought with a large enough effect; inconclusive = small, poorly fitted or top-dose-only effect, or another doubt; inactive = no such curve, though single readings can be large; an effect the other way counts as inactive or inconclusive.

SMILES | Giardia kill | SW480 rereplic | Vif-A3F inh | MCF10A rerep | Vif-APOBEC3G blk | IL-1B inflam inh
O=C(N/N=C/c1cc(Cl)ccc1O)c1ccccc1Br | n | 6.5µM | n | n | n | n
NC(COCc1ccccc1)c1csc(Nc2ccc(C(=O)c3ccccc3)cc2)n1 (centres undefined) | x | x | x | x | n | -66
COc1ccccc1-n1cc(-c2ccc(C)cc2)[nH]c1=S | n | u | n | 18µM | u | n
COC(=O)[C@@]1(Cc2ccc(OC)cc2)[C@H]2c3cc(C(=O)N4CCCC4)n(CCn4cc([N+](=O)[O-])nc4C)c3C[C@H]2CN1C(=O)c1ccccc1 | -82.9 | n | n | n | n | n
N=C(N)c1ccc(N=Nc2c(O)ccc3c2[nH]c2ccccc23)cc1 | n | n | n | n | n | -97
CCOC(=O)c1cc2c(ccn2C)n1CC(=O)N1CCC(Cc2ccccc2)CC1 | n | n | n | u | n | -74
Cc1cccc(NC(=O)c2ccc3c(c2)CCN3S(C)(=O)=O)c1 | n | n | n | n | n | -64
CCOC(=O)C1CCN(c2cc(C)nc3cc(-c4cccc(F)c4)nn23)CC1 | n | u | n | 4.1µM | n | n
COC(=O)c1ccc(COc2ccc(C(C)(C)C)cc2)o1 | n | n | n | n | n | n
COC(=O)c1ccccc1NC(=O)CSc1nc2ccccc2nc1Cc1ccccc1OC | x | x | n | x | n | x
Cc1cc(C)cc(NC(=O)c2cc(CN3CCCC3)on2)c1 | x | x | n | x | n | x
COc1ccc(-n2nc3c(N4CCC(C(=O)NCc5cccc(C)c5)CC4)nnc(C)c3c2C)cc1 | n | n | n | u | u | n
CCc1ccc(NC(=O)CC2C(=O)N(c3cccc(C)c3)C(=O)N2Cc2ccco2)cc1 (centres undefined) | x | x | n | x | n | x
CN(C)c1ccc(-c2nc(-c3cccs3)c(-c3cccs3)[nH]2)cc1 | x | x | n | x | n | x
COc1ccc(S(=O)(=O)N2CCOCC2)cc1NC(=O)c1ccc(S(=O)(=O)N2CCCCC2)cc1 | n | n | n | n | n | n
CCOC(=O)c1cc2c(ccn2C)n1CC(=O)N(C)C | n | n | n | 0.65µM | n | n
Cc1ccc(S(=O)(=O)CCC(=O)Nc2ccc(Br)cc2C)cc1 | x | x | n | x | n | x
Cc1cccc(OCC(=O)N(Cc2ccc(N(C)C)cc2)C2CCS(=O)(=O)C2)c1 (centres undefined) | n | n | n | n | n | -50
CCO[C@@H]1OC(C(=O)NCc2nc3ccccc3[nH]2)=C[C@H](c2ccc(C(F)(F)F)cc2)[C@H]1CCCO | n | u | n | n | n | -64
O=C(Nc1ccc(Cl)cc1Cl)c1ccc(-c2ccccc2)cc1 | n | n | n | n | n | n
COc1ccc(C2C(=O)N(C3CCC(C)CC3)CC(=O)N2Cc2ccc(C)cc2)cc1OC (centres undefined) | x | x | n | x | n | x
O=C(CCS(=O)(=O)c1ccc(Cl)cc1)Nc1nnc(-c2ccco2)o1 | n | u | n | u | u | -81
COc1ccc(OC)c2sc(N3CCc4ccccc4C3)nc12 | n | n | n | n | n | n
CCN1CCN(CCCNC(=O)c2ccc3c(c2)N(Cc2ccc(C)cc2)CCS3)CC1 | n | 15µM | n | n | n | n
COc1cccc(O)c1CN1CCC(C(=O)Nc2ccc(Oc3cccnc3)cc2)CC1 | n | n | n | n | n | n
SMILES | Giardia kill | SW480 rereplic | Vif-A3F inh | MCF10A rerep | Vif-APOBEC3G blk | IL-1B inflam inh
N#Cc1ccc(-c2ccccc2)nc1SCC(=O)c1cc2ccccc2oc1=O | n | u | u | 5µM | n | n
CCOC(=O)[C@]12CCCC=C1N(Cc1ccc3c(c1)OCO3)C(=O)[C@H](CC(=O)N1CCC(c3ccccc3)CC1)C2 | x | x | x | x | x | -76
Fc1ccc(-[n+]2nc(Nc3ccccc3)sc2-c2c3ccccc3cc3ccccc23)cc1 | n | n[9.22 µM] | u | n | n | -89
CCc1cccc(CC)c1NC(=O)CCS(=O)(=O)c1ccc2c(c1)CCN2C(C)=O | x | x | n | x | n | x
CCc1nnc(NC(=O)c2nc(Cl)ccc2Cl)s1 | n | n | n | n | n | n
CCCNC(=O)c1cn(CC)c2cc(N3CCN(C)CC3)c(F)cc2c1=O | u | n | n | n | n | n
COc1cccc(C2Nc3ccc4ccccc4c3C3=C2C(=O)CCC3)c1O (centres undefined) | n | n | 11µM | u | u | n
O=C(Cc1ccc(-c2ccccc2)cc1)NCCS(=O)(=O)N1CCN(c2ccc(F)cc2)CC1 | x | x | n | x | n | x
Cc1ccc(C)c2nc3sc(C(=O)N4CCOCC4)c(N)c3cc12 | n | u | u | u | 10µM | n
CNc1nnc(-c2cc3cc(Cl)ccc3oc2=O)s1 | n | n | n | n | n | n
COc1ccc(C2C(C(=O)Nc3cccc(OC)c3)c3ccccc3C(=O)N2C)cc1 (centres undefined) | n | n | u | n | n | n
Cc1ccccc1OCC(O)CN1CCN(CCN2C(=O)c3cccc4cccc(c34)C2=O)CC1 (centres undefined) | n | n | n | n | n | -87.4
Clc1ccc(CSc2nncn2-c2ccc3c(c2)OCCO3)cc1 | n | 21µM | n | 9.2µM | n | x
CCN1CCN(c2ccc(S(=O)(=O)N3CCCCC3)cc2NC(=O)c2ccc([N+](=O)[O-])o2)CC1 | u | 7.31µM | n | u | n | n
COc1ccc(Cl)cc1NC(=O)c1c(NCc2cccnc2)sc2c1CCC(C)C2 (centres undefined) | x | x | n | x | n | x
Cc1cc(C)cc(NC(=O)CSc2nc(=O)[nH]c3c2CCC3)c1 | x | x | n | x | n | x
CN(C)c1ccc(C(CNC(=O)c2ccccc2)c2c[nH]c3ccccc23)cc1 (centres undefined) | n | n | n | n | n | -53.9
CCOC(=O)/C(=C\c1ccccc1)C(=O)CCN1CCOCC1 | n | n | n | 20.6µM | n | n
COc1ccc(CC(=O)Nc2cccc(-c3nnc(-c4cccc(C)c4)o3)c2)cc1OC | n | n[9.22 µM] | n | u | n | n
O=S(=O)(c1ccc2nc(Cc3cccc(C(F)(F)F)c3)[nH]c2c1)N1CCOCC1 | n | u | n | 2.9µM | n | n
COc1ccc(S(=O)(=O)Nc2ccccc2C(N)=O)cc1OC | n | 6.51µM | n | n | n | n
Cc1ccc(-n2c(-c3ccccc3)nsc2=NC#N)cc1 | n | x | x | x | n | x
NC(=O)c1sc2nc(-c3cccnc3)ccc2c1N | n | n | n | n | n | -66.7
FC(F)Oc1ccc(NC(=S)NC2CCSc3ccccc32)cc1 (centres undefined) | n | n | n | n | n | -85
COC(=O)Cc1c(C)c2cc3c(c(C)c2oc1=O)OCN(CCc1ccc(F)cc1)C3 | x | x | n | x | n | x
COC(=O)COc1cccc2c(=O)n(CC(=O)Nc3ccc4c(c3)OCCO4)ccc12 | n | n | n | u | n | -50
COc1cccc(-c2nn(C)c3sc(C(=O)NCc4ccco4)cc23)c1 | n | n | n | 6.3µM | n | -56
CC1=C(C#N)C(c2ccccc2)C2=C(N1)c1ccccc1C2=O (centres undefined) | n | 8.2µM | n | 1.5µM | u | n
CCc1cc(OCCCCNCc2ccccc2)ccc1Cl | n | u | n | u | n | -101.6
Cc1cc(C)c(NS(=O)(=O)c2ccc(-c3cnc(C4CC4)o3)cc2)c(C)c1 | x | x | n | x | n | x
